Experimental data published in the supplement of paper PMC3334620.
In all, about 33,000 sequences were measured (“E-score (-0.5 to 0.5)”: median about -0.054, highest 2% from about 0.35 on). The sample holds the highest values, similar sequences and a random draw of the others, so the mix is not that of the screen.

target: T1, Stb5 (UniProt P38699); assay: PBM E-score (8-mer binding enrichment) (E-score (-0.5 to 0.5)); higher = stronger / more preferred TF binding; conditions: protein concentration: 200 nM; construct: GST-full length
T1 sequence: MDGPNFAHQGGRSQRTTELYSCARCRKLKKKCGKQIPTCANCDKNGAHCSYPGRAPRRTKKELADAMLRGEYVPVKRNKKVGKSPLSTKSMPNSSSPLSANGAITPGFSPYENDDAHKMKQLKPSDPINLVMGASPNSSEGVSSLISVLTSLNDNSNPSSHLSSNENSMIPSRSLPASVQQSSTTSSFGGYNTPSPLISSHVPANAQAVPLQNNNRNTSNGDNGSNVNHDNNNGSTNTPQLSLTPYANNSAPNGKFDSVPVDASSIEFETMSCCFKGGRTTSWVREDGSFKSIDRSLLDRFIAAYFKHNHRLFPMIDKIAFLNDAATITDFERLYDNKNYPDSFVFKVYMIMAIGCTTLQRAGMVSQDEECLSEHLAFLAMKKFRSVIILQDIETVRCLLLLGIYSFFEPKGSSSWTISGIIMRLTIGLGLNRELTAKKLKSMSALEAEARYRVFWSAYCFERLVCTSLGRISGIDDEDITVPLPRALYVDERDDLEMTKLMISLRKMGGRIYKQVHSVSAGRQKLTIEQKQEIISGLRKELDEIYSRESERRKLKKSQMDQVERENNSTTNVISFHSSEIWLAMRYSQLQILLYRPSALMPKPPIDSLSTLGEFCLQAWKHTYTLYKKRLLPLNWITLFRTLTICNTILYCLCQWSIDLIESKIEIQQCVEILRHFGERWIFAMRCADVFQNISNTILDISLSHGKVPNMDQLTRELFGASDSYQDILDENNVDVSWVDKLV
Method: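 Universal 'all 10-mer' protein binding microarrays (Agilent AMADID 015681) probed with GST-tagged S. cerevisiae TFs (full-length or DBD) made by in vitro transcription/translation (PURExpress), about 100-200 nM. Bound TF was detected with fluorescent anti-GST. Each ungapped 8-mer (which stands for itself and its reverse complement) is scored by the PBM enrichment score (E-score), a modified Wilcoxon-Mann-Whitney statistic from -0.5 to +0.5, computed with the Universal PBM Analysis Suite. Scale: above 0.35 generally sequence-specific binding.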

| Sequence | PBM E-score |
| --- | --- |
| GCGTCATA | -0.0207 |
| CACCGACG | 0.453 |
| AGCCGTTA | 0.0306 |
| CGGCGGAA | 0.348 |
| AGACTTAA | -0.288 |
| CCTATCAG | -0.131 |
| CCCGAACC | 0.144 |
| ACTTAAAC | -0.0316 |
| CTACCGAA | 0.0544 |
| CCCCGATA | 0.339 |
| GGGCTTAA | 0.391 |
| AAACTCCG | 0.463 |
| GGACTCAC | 0.0404 |
| CGGGGGCA | 0.275 |
| AGCGGAAT | 0.228 |
| CGGAGGTA | 0.434 |
| CGGGCGGA | 0.359 |
| CCCATATA | 0.0651 |
| ATCTTTTA | 0.034 |
| ACGGCAAT | 0.377 |
| ACACCGTG | 0.416 |
| CTGTCGGA | 0.349 |
| CACCGATC | 0.359 |
| GGGTGCGA | -0.0506 |
| CGCGGTAC | 0.34 |

| Sequence | PBM E-score |
| --- | --- |
| CGGTTTTA | 0.41 |
| CGGCACCA | 0.394 |
| CCGCCGAC | 0.356 |
| CCCCGAGG | 0.148 |
| CATGTGCC | -0.177 |
| CCACATTC | -0.0853 |
| AGGAGCTA | -0.0145 |
| AACACCGG | 0.474 |
| CGGAGCTA | 0.446 |
| AGTCCGCC | 0.42 |
| ATAGCACA | -0.124 |
| CAAGACCG | 0.312 |
| CGCCGCGA | 0.289 |
| AGCCCAAA | 0.106 |
| AGGTGTTC | -0.101 |
| ATACCGGC | 0.304 |
| AACCATCG | 0.041 |
| CCCGCCCG | 0.298 |
| ATTCCCGC | 0.4 |
| AAGGTCCA | -0.171 |
| ACGATCGG | 0.298 |
| AAACCCCG | 0.476 |
| CCTCCGTC | 0.195 |
| AGTGGCAA | -0.04 |
| AAGGTGCT | -0.0966 |

| Sequence | PBM E-score |
| --- | --- |
| TCCCCCGA | 0.263 |
| CCAGCAGC | -0.12 |
| ACACCGCG | 0.444 |
| CGCAAGGA | -0.0543 |
| CGGACGTA | 0.407 |
| ACACGGTA | 0.144 |
| ATCTCCGG | 0.423 |
| ACGGGGCT | 0.366 |
| CTCGGAGA | 0.136 |
| CGTTCCGC | 0.226 |
| CCGACCGC | 0.284 |
| CCGCCAGC | 0.356 |
| ACCACCGA | 0.357 |
| CACCTGTA | -0.208 |
| ATCCGCCA | 0.18 |
| AAAAACCC | 0.226 |
| CCCGCTAA | 0.261 |
| GCCGTTCC | 0.202 |
| ACACGGCC | 0.116 |
| CTGACAGA | -0.0917 |
| CGCAGAAA | -0.114 |
| GACACCCC | 0.014 |
| GAACCCGA | 0.0501 |
| CCGCTCGA | 0.328 |
| CGCCCCGC | 0.325 |

| Sequence | PBM E-score |
| --- | --- |
| CAGCAGGA | -0.194 |
| CTTCGCCA | 0.0018 |
| AGGCGTCA | -0.0617 |
| TGGTACCA | -0.0919 |
| ACGCTTAG | -0.072 |
| AATCCGGG | 0.233 |
| ATGGTCTA | -0.23 |
| AACCCGGG | 0.262 |
| AGGCCCAG | -0.226 |
| AACCCGAT | 0.222 |
| ACATCCGC | 0.339 |
| AGCGGCTG | 0.0872 |
| CCGTCGTC | 0.161 |
| GAAGAATA | -0.123 |
| GACCGCGA | 0.31 |
| GGCGGTAC | 0.361 |
| GGGCTTTA | 0.326 |
| ATAAGGCG | -0.00531 |
| AACTCCCT | -0.0261 |
| AAACCGCC | 0.302 |
| AAAAGCCG | 0.38 |
| GCCGCCGC | 0.391 |
| ATACCTAG | -0.233 |
| ATGCCGGG | 0.287 |
| AGGTTGTC | -0.204 |

| Sequence | PBM E-score |
| --- | --- |
| AGCGGTGC | 0.396 |
| ATAATGAA | -0.076 |
| AACACCTG | 0.179 |
| TGGAATAA | -0.14 |
| ATCGCAAC | -0.0557 |
| ACGGACAG | 0.00554 |
| CTTACTGA | -0.164 |
| CAGATCGG | 0.29 |
| CTAGCGCC | 0.172 |
| ACCGTCCA | 0.242 |
| CACGCCGG | 0.268 |
| AGTCTTAC | -0.185 |
| CAGTCGGA | 0.292 |
| ATAACACG | -0.0233 |
| AGGCGGAT | 0.0922 |
| AATGACCA | -0.133 |
| AGAGATAT | -0.194 |
| ACCTTTAG | 0.0714 |
| ACGCGGCA | 0.189 |
| AAAGGTTG | -0.192 |
| AAACTCAC | -0.172 |
| AAGACCGT | 0.382 |
| CGGTATAG | 0.179 |
| AATGCGGA | 0.2 |
| ACTGTTAC | -0.163 |

| Sequence | PBM E-score |
| --- | --- |
| GAGCCCGA | 0.264 |
| ATCCAAAT | -0.103 |
| ATGAACCA | -0.252 |
| ACTCCGCT | 0.392 |
| AAGCTCCT | -0.165 |
| ATGAGGCA | -0.24 |
| CCATCGGG | 0.262 |
| AAATCCGA | 0.332 |
| ACTCGACT | -0.224 |
| GCGGCACA | 0.173 |
| CAACGAAC | 0.079 |
| CCATAACG | -0.0562 |
| GACACCAA | -0.124 |
| CGGAGACA | 0.398 |
| ACCGCCAA | 0.276 |
| CGGGTTTA | 0.467 |
| AGTCCGAT | 0.414 |
| GGGCGGCA | 0.323 |
| AGGCGGCA | 0.238 |
| ACCCCGGC | 0.343 |
| GCGGCGGA | 0.333 |
| AGGAGGGG | -0.302 |
| ACGGAGAT | 0.403 |
| GAACCGAC | 0.225 |
| AATACTGC | -0.0596 |

| Sequence | PBM E-score |
| --- | --- |
| TCGCCTCA | -0.162 |
| CATCCCGC | 0.155 |
| CCGGCACC | 0.278 |
| ACCTCCGA | 0.364 |
| ACTACCGC | 0.329 |
| ACCACTGA | -0.202 |
| CTGCCGAC | 0.15 |
| CAATCCCG | 0.281 |
| AATCCTAG | -0.0194 |
| TACTACAA | -0.0615 |
| CGTCGGTC | 0.325 |
| GACTTCCA | -0.177 |
| ATCTCCGA | 0.394 |
| CACCGACC | 0.418 |
| CTATCCCC | 0.276 |
| AACGCCAC | -0.0588 |
| CTTATCAA | -0.125 |
| AACTCCGA | 0.463 |
| ATTGTCCG | 0.372 |
| AAGCTGAA | -0.152 |
| AAATTCGA | 0.0745 |
| AACGGGTA | 0.102 |
| AAAACCCG | 0.379 |
| CCCAGTAA | -0.198 |
